Measurements published in PubChem BioAssay (EPA / NIEHS).
Active and inactive are the calls of the source. How the source made its calls: active means hit-call score of the fitted dose curve at least 0.9, where 1 is the maximum; inactive means score below 0.9.

Experiments:
[1] = read-out: catalase (CAT), CAT (gene 847); test: LTEA_HepaRG_CAT: Life Technologies and Expression Analysis (LTEA) Assay for catalase (CAT) using HepaRG (AID 2283452); conditions: mRNA level, 48 h; actives raise or lower the signal;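 on AC50: TaqMan qRT-PCR signal normalized to ACTB GAPDH and POLR2A housekeeping genes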
Procedure, shortened: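 Differentiated HepaRG cells in serum-free induction medium were dosed 48 h in duplicate, eight half-log concentrations from 100 uM in 0.5% DMSO. Transcript measured by TaqMan qRT-PCR, normalised to ACTB/GAPDH/POLR2A, fitted bidirectionally against DMSO.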

[2] = read-out: flavin-containing dimethylaniline monooxygenases 3 (FMO3), FMO3 (gene 2328); test: LTEA_HepaRG_FMO3: Life Technologies and Expression Analysis (LTEA) Assay for flavin-containing dimethylaniline monooxygenases 3 (FMO3) using HepaRG (AID 2283453); conditions: mRNA level, 48 h; actives raise or lower the signal
Procedure, shortened: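 Differentiated HepaRG cells in serum-free induction medium, exposed 48 h in duplicate to 8 half-log concentrations up to 100 uM in 0.5% DMSO. FMO3 mRNA by qRT-PCR, normalized to ACTB, GAPDH, POLR2A; bidirectional fit vs DMSO.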

[3] = read-out: Cytochrome P450 (CYP1A1), CYP1A1 (gene 1543); test: LTEA_HepaRG_CYP1A1: Life Technologies and Expression Analysis (LTEA) Assay for Cytochrome P450 (CYP1A1) using HepaRG (AID 2283454); conditions: mRNA level, 48 h; actives raise or lower the signal
Procedure, shortened: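 Differentiated human HepaRG cells, after 48 h plating, exposed in duplicate for 48 h in serum-free induction medium to 8 half-log concentrations up to 100 uM in 0.5% DMSO. CYP1A1 mRNA by qRT-PCR, normalized to ACTB/GAPDH/POLR2A; bidirectional fit versus DMSO.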

[4] = read-out: CFLAR gene, CFLAR (gene 8837); test: LTEA_HepaRG_CFLAR: Life Technologies and Expression Analysis (LTEA) Assay for CFLAR gene using HepaRG (AID 2283455); conditions: mRNA level, 48 h; actives raise or lower the signal
Procedure, shortened: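 HepaRG cells were plated for 48 h, switched to serum-free induction medium, then exposed in duplicate for 48 h to 8 concentrations (top 100 uM, half-log steps, 0.5% DMSO). CFLAR mRNA was measured by qRT-PCR, normalized to ACTB, GAPDH and POLR2A.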

[5] = read-out: Forkhead box O1 (FOXO1), FOXO1 (gene 2308); test: LTEA_HepaRG_FOXO1: Life Technologies and Expression Analysis (LTEA) Assay for Forkhead box O1 (FOXO1) using HepaRG (AID 2283456); conditions: mRNA level, 48 h; actives raise or lower the signal
Procedure, shortened: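 Differentiated human HepaRG cells in serum-free induction medium were exposed in duplicate for 48 h to eight half-log concentrations (top 100 uM, 0.5% DMSO). FOXO1 mRNA was measured by TaqMan qRT-PCR, normalised to ACTB, GAPDH and POLR2A, and fitted bidirectionally against DMSO.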

[6] = read-out: growth arrest and DNA damage 45 (GADD45A), GADD45A (gene 1647); test: LTEA_HepaRG_GADD45A: Life Technologies and Expression Analysis (LTEA) Assay for growth arrest and DNA damage 45 (GADD45A) using HepaRG (AID 2283458); conditions: mRNA level, 48 h; actives raise or lower the signal
Procedure, shortened: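 Cells plated and cultured 48 h, switched to serum-free induction medium, then dosed for 48 h (100 uM top, half-log dilutions, 0.5% DMSO). RNA was isolated and transcript measured by Fluidigm qRT-PCR.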

[7] = read-out: Forkhead box O3 (FOXO3), FOXO3 (gene 2309); test: LTEA_HepaRG_FOXO3: Life Technologies and Expression Analysis (LTEA) Assay for Forkhead box O3 (FOXO3) using HepaRG (AID 2283459); conditions: mRNA level, 48 h; actives raise or lower the signal
Procedure, shortened: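 Differentiated human HepaRG cells in serum-free induction medium were exposed in duplicate for 48 h to eight half-log concentrations up to 100 uM in 0.5% DMSO. FOXO3 mRNA was quantified by qRT-PCR, normalized to ACTB, GAPDH and POLR2A, with bidirectional fitting versus DMSO.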

[8] = read-out: ABC Transporter (ABCB1), ABCB1 (gene 5243); test: LTEA_HepaRG_ABCB1: Life Technologies and Expression Analysis (LTEA) Assay for ABC Transporter (ABCB1) using HepaRG (AID 2283460); conditions: mRNA level, 48 h; actives raise or lower the signal
Procedure, shortened: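 Differentiated human HepaRG cells, plated 48 h then switched to serum-free induction medium, were exposed in duplicate to eight half-log concentrations up to 100 uM in 0.5% DMSO for 48 h. ABCB1 mRNA was measured by TaqMan qRT-PCR, normalized to ACTB/GAPDH/POLR2A.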

[9] = read-out: Cyclin D1 (CCND1), CCND1 (gene 595); test: LTEA_HepaRG_CCND1: Life Technologies and Expression Analysis (LTEA) Assay for Cyclin D1 (CCND1) using HepaRG (AID 2283451); conditions: mRNA level, 48 h; actives raise or lower the signal
Procedure, shortened: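 Differentiated HepaRG cells exposed 48 h in serum-free induction medium to eight half-log concentrations from 100 uM top, 0.5% DMSO, duplicates. CCND1 mRNA measured by Fluidigm TaqMan qRT-PCR, normalised to ACTB, GAPDH, POLR2A; bidirectional fit.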

[10] = CEETOX_H295R_TESTO: CeeTox H295R High-throughput Steroidogenesis Assay for Testosterone (TESTO) (AID 2283457); conditions: actives raise or lower the signal
Procedure: CEETOX_H295R is a cell-based, multiplexed-readout assay that uses H295R, a human adrenal gland cell line, with measurements taken at 48 hours after chemical dosing in a 96-well plate.CEETOX_H295R_TESTO is one of 23 assay component(s) measured or calculated from the CEETOX_H295R assay. It is designed to make measurements of hormone induction, a form of inducible reporter, as detected with […] by HPLC-MS-MS technology.Data from the assay component CEETOX_H295R_TESTO was analyzed into 1 assay endpoint. This assay endpoint, CEETOX_H295R_TESTO, was analyzed with bidirectional fitting relative to DMSO as the negative control and baseline of activity. Using a type of inducible reporter, gain or loss-of-signal activity using HPLC-MS-MS was used to understand synthesis of Testosterone in H295R cell line at 48hr of chemical exposure. To generalize the intended target to other relatable targets, this assay endpoint is annotated to the steroid hormone intended target family, where the subfamily is androgens.
Cell culture and media preparation procedures were conducted in accordance with OECD Test No. 456 guidelines, with minor modifications. H295R cells (ATCC CRL-2128) were expanded for 5 passages and frozen in batches in liquid nitrogen. Prior to the steroidogenesis assay, H295R cells were thawed and passed at least 4 times. The maximum passage was 10. Cells were maintained in a 1:1 mixture of DMEM/F12 supplemented with 5ml/L ITS+ Premix (BD Bioscience) and 12.5 ml/L Nu-Serum (BD Bioscience). After seeding cells into 96-well plates at 50-60% confluency, cells were allowed to adhere overnight. […] Test chemicals were incubated for 48 hours, then the medium was removed and split into 2 vials containing approximately 75uL each, and stored at -80 C prior to hormone analysis. For steroid quantification, media samples were shipped to OpAns, LLC (Durham, NC) on dry ice, and samples were thawed to room temperature prior to liquid-liquid extraction. Steroid hormones were extracted from media samples using methyl tertbutyl ether (MTBE). An extra derivatization with dansyl chloride was included for estrogen (estrone and estradiol) detection only. Steroid hormones were separated by HPLC, eluted using a reverse phase C18 gradient with electrospray positive ionization, followed by quantification by tandem mass spectrometry (MS/MS). Data were acquired on a MassHunter Workstation Acquisition version B03.01 (Agilent Technologies, Inc.) and processed using MassHunter Quantitative Analysis for QQQ. Accuracy was determined for each hormone analyte from 3 standards to determine upper and lower limits of quantification (ULOQ and LLOQ, respectively) using a 7-point standard curve. Precision and accuracy of the extraction and quantification methods were calculated as the percent relative standard deviation (%RSD) of the spiked standards and percent spiked standard recovered, respectively. […] Test medium was removed following chemical exposure, and cell viability was evaluated in the same wells by MTT. MTT procedures were as follows: after removal of test medium, 500 uL of 0.5 mg/ml of 3-[4,5-dimethylthiazol-2-y]2,5-diphenyltetrazoliumbromide solution was added to the cells. Following a 4-hour incubation at 37 C and 5% CO2 to allow formazan-crystal formation, the MTT solution was removed and blue formazan salt crystals were solubilized using 500uL anhydrous isopropanol with shaking for 20 minutes. Absorbance was read at 570 and 650nm using a Packard Fusion microplate reader. Background correction of absorbance units was used to determine percent change relative to controls. […] When a test chemical reduced cell viability to 20% - 70%, the test chemical was diluted 10-fold and re-evaluated, but if cell viability was <20%, then the test chemical was diluted 100-fold and re-evaluated. Test chemical dilutions were made until cell viability was >/=70%. MTT assays were also conducted for duplicates of all concentrations of chemicals tested in concentration-response studies. […]

Measured: AC50

CCc1c(C(=O)NN2CCCCC2)nn(-c2ccc(Cl)cc2Cl)c1-c1ccc(Br)cc1
active: [1] 41 µM | [2] 35.5 µM | [3] 5.22 µM | [5] 84.3 µM | [6] 82.1 µM | [8] 86.8 µM
inactive: [4] | [7]

CCCCCCCCCCCCCCCCCC(=O)O
active: [3] 50 µM
not listed: [9] | [10]
inactive: all other assays above

CCCCCCCCCCC
active: [3] 50 µM
not listed: [9] | [10]
inactive: all other assays above

Nc1ccccc1N
active: [1] 61.7 µM | [2] 63.7 µM | [3] 3.28 µM | [4] 61.4 µM | [5] 82.2 µM | [7] 63.3 µM | [8] 68.9 µM
inactive: [9]

CCCCCCOCCO
active: [3] 50 µM
not listed: [9] | [10]
inactive: all other assays above

CCOC(=O)C(C)(C)Oc1ccc(Cl)cc1
active: [3] 50 µM
not listed: [6] | [10]
inactive: all other assays above

Cc1nc(C)nc(N2C[C@@H](C)N(c3ccnc([C@@H](C)O)n3)[C@@H](C)C2)n1
not listed: [6] | [10]
inactive: all other assays above

O=C(O)CCCCC(=O)O
active: [3] 73.7 µM
not listed: [6] | [10]
inactive: all other assays above

CCOC(=O)CCC(=O)OCC
not listed: [6] | [10]
inactive: all other assays above

COc1cc(C=O)ccc1O
not listed: [9] | [10]
inactive: all other assays above

Cc1cc(NC(=O)C(=O)O)cc(C)c1Oc1ccc(O)c2c1CCC2
active: [1] 0.303 µM | [3] 0.0026 µM
not listed: [9]
inactive: all other assays above
